# Source: PubChem BioAssay AID485364 (National Center for Advancing Translational Sciences (NCATS), 2010)
# Among all 360,000 compounds or so, about 11,000 (3.1%) were called active. A call without a number means that no potency is given here. Roughly 4% stayed inconclusive and do not appear here. Calls come from the whole dose curve; as a rule, active = well fitted inhibition curve with a large enough effect; inconclusive = small, poorly fitted or top-dose-only effect; inactive = no such curve, though single readings can be large or run the other way. Many of the other results were omitted from the sample, so actives are more common in it than they were.
# Target: Schistosoma mansoni thioredoxin glutathione reductase (TGR) (UniProt Q962Y6)
# Experiment: qHTS Assay for the Inhibitors of Schistosoma Mansoni Peroxiredoxins; note: nearly all actives have a fitted effect of over 60% in size
# Settings: purified TGR, DTNB reduction, TNB absorbance 405 nm; series mostly up to 114 µM
# Procedure, shortened: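 Kinetic colorimetric format: TGR-catalysed, NADPH-driven DTNB reduction monitored via TNB absorbance. Enzyme dispensed at 20 nM; compound exposure 15 min at room temperature before reaction start.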
# Potency is the fitted concentration of half-maximal effect.
row,SMILES,Potency
1,Cn1cnc([N+](=O)[O-])c1Sc1ccccc1,50.1 µM (active)
2,O=C(CSc1nnc(-c2cccnc2)n1Cc1ccco1)c1ccc(Cl)c(Cl)c1,22.4 µM (active)
3,CC1=C(C(=O)N2CCN(c3cccc(C(F)(F)F)c3)CC2)C2(CCCCC2)OC1=O,inactive
4,CN(C)CC1CCCCC1=O (stereo unspecified),11.2 µM (active)
5,CCCCN(C(=O)c1nn(C)c(=O)c2ccccc12)c1c(N)n(CCC)c(=O)[nH]c1=O,inactive
6,O=C(CCc1nc(CN2CCN(S(=O)(=O)c3ccc(Cl)cc3)CC2)no1)N1CCCCC1,inactive
7,CCC/C=C(\CCC)C(NC(=O)Cc1ccccc1)c1ccc(C(=O)OC)cc1 (stereo unspecified),inactive
8,CCOc1ccc(-c2cc3c(=O)n(CC(=O)NCc4ccc(OC)cc4)ccn3n2)cc1,inactive
9,COc1ccc(Cl)cc1NC(=O)CSc1nc(=O)[nH]c2c1CCCC2,inactive
10,COc1ccc(C)cc1NC(=O)C(=O)NCCc1sc(-c2cccc(C)c2)nc1C,inactive
11,COc1ccc(-c2noc(CSc3nc(C)cc(=O)[nH]3)n2)cc1OC,inactive
12,CN1C(=O)/C(=N/OC(=O)c2ccccc2Br)c2ccccc21,12.6 µM (active)
13,Cc1onc(NC(=O)c2ccc([N+](=O)[O-])o2)c1Br,28.2 µM (active)
14,Cc1ccccc1-n1c(=O)c2ccccc2n(Cc2ccc(F)cc2)c1=O,inactive
15,CC(C)CNC(=S)NC(=O)c1ccc(Cl)cc1,50.1 µM (active)
16,COc1ccc(NC(=O)Cn2c(-c3ccc(OC)cc3)cn(-c3ccc(C)cc3)c2=O)cc1,inactive
17,CCc1ccc(CNCc2c(C(=O)O)n(Cc3ccc(F)cc3Cl)c3cc(OC)ccc23)cc1,inactive
18,Cc1ccc2nc(COc3cccc(NC(=O)c4ccccc4Cl)c3)cc(=O)n2c1,inactive
19,Cc1ccc(C)c(Oc2c(C(F)(F)F)oc3c(CN4CCN(C)CC4)c(O)ccc3c2=O)c1,inactive
20,Cc1ccc(C(=O)NC(=S)Nc2ccccc2C)cc1,31.6 µM (active)
21,Cc1oc(-c2ccccc2F)nc1CS(=O)(=O)CC(=O)NCCCN(C)C1CCCCC1,inactive
22,Cc1ccc(Oc2c(C(F)(F)F)oc3c(CN4CCCCC4)c(O)ccc3c2=O)cc1,inactive
23,NC1=NC(c2cc(F)cc(F)c2)n2c(nc3ccccc32)N1 (stereo unspecified),inactive
24,CN(C(=O)CSc1nc2ccc(NC(=O)COc3ccccc3)cc2s1)c1ccccc1,inactive
25,Cc1ccc(NC(=O)NC(C)c2c(-n3cccc3)sc(C)c2C)c(C)c1 (stereo unspecified),inactive
26,Cc1ccc(CN2CCc3nc(N4CCN(C)CC4)ncc3C2)cc1,inactive

row,SMILES,Potency
1,CCOC(=O)C(Cc1ccccc1)NC(=O)CCc1c(C)nc2c(c(C)nn2-c2ccc(C)c(C)c2)c1C (stereo unspecified),inactive
2,Cc1oc2ncnc(N3CCCCC3)c2c1C(=O)N1CCN(c2cccc(Cl)c2)CC1,inactive
3,C#CC(CCN1CCCCC1)(OC)c1ccccc1 (stereo unspecified),inactive
4,CS(=O)(=O)n1nc(-c2ccccc2)nc1NCc1ccco1,44.7 µM (active)
5,CN(CC(=O)Nc1ccc(F)cc1)C(=O)c1ccc(-c2ccc(Cl)cc2)o1,inactive
6,Cc1ccc(OCC(=O)OCc2cc(=O)n3nc(C4CC4)sc3n2)cc1,inactive
7,O=C(c1ccccc1F)N1CCC(c2nc3c(nnn3Cc3cccc(F)c3)c(=O)[nH]2)CC1,inactive
8,Cc1nc2nc(SCC(=O)N(Cc3ccccc3)C(C)C)nn2c(C)c1Cc1ccccc1Cl,inactive
9,CCO[C@H]1OC(C(=O)NCc2ccccc2)=C[C@@H](c2coc3ccccc3c2=O)[C@@H]1CCCO,inactive
10,O=C(CCS(=O)(=O)c1ccccc1)N(Cc1cccnc1)c1nc2c(F)cccc2s1,0.562 µM (active)
11,CC(OC(=O)c1ccc2noc(-c3ccccc3)c2c1)C(N)=O (stereo unspecified),35.5 µM (active)
12,CCc1ccc(N2C(=O)CN(S(=O)(=O)CC)CC2(C)C(=O)NC2CCCCC2)cc1 (stereo unspecified),inactive
13,Cc1cccc(C(C)C)c1NC(=O)C(NS(=O)(=O)c1cccc2nsnc12)c1ccccc1 (stereo unspecified),inactive
14,O=C(Nc1ccc(Cl)cc1)c1cccc(OC(=S)N2CCOCC2)c1,inactive
15,CCOc1ccc(C2C3=C(CCCC3=O)N(CC(=O)O)C3=C2C(=O)CCC3)cc1,44.7 µM (active)
16,COc1ccccc1NC(=O)C1=C(C)Nc2nc(SCC(=O)c3ccc(C)cc3)nn2C1c1ccccc1C (stereo unspecified),inactive
17,Cc1ccc(CNC(=O)Cn2c(=O)ccc3cc(S(=O)(=O)N4CCCC4)ccc32)cc1,inactive
18,NC(=O)CCN1CCN(S(=O)(=O)/C=C/c2ccccc2)CC1,inactive
19,CCc1ccc(NC(=O)Cn2c(=O)n(CCC(=O)NCc3ccc4c(c3)OCO4)c(=O)c3ccccc32)cc1,inactive
20,C#CCOCCOCCOCCNc1nc(N2CCN(C(=O)[C@H](CCC(=O)O)n3cc(C(N)CO)nn3)CC2)nc(N2CCN(C(=O)[C@H](Cc3ccc(O)cc3)n3cc(C(N)[C@H](C)CC)nn3)CC2)n1 (stereo partly specified),35.5 µM (active)
21,Oc1c(Br)cc(/C=N/NC(=S)NCC2CCCO2)cc1Br (stereo unspecified),2.51 µM (active)
22,N#Cc1ccccc1S(=O)(=O)N1CCN(Cc2c(O)ccc3ccccc23)CC1,0.891 µM (active)
23,CCC(=O)N1CCc2cc(S(=O)(=O)NC(C(=O)NCCc3ccc(C)cc3)C(C)C)ccc21 (stereo unspecified),inactive
24,Cn1c(C(=O)N2CCC(C(=O)N3CCN(c4ccccc4)CC3)CC2)cc2sccc21,inactive
25,O=C(CCc1nc(CN2CCN(S(=O)(=O)c3ccc(Br)cc3)CC2)no1)N1CCCCC1,inactive
26,O=C(Nc1ccccc1)c1nnsc1S(=O)(=O)c1ccc(Cl)cc1,0.316 µM (active)

row,SMILES,Potency
1,O=C(NCc1ccccc1)C1=C[C@@H](c2ccc(C(F)(F)F)cc2)C[C@@H](OCc2ccc(CO)cc2)O1,inactive
2,Cc1ccc(S(=O)(=O)c2nc(-c3cccs3)oc2NCc2cccnc2)cc1,inactive
3,COc1cc(NS(=O)(=O)c2ccc(NC(=S)NC(=O)c3ccc(Br)cc3)cc2)ncn1,17.8 µM (active)
4,COc1ccc(OC)c(C(c2nnnn2C(C)(C)C)N2CCc3ccccc3C2)c1 (stereo unspecified),inactive
5,COC(=O)c1cc(NC(=O)CN2CCC(C(N)=O)(N3CCCCC3)CC2)cc(C(=O)OC)c1,inactive
6,O=C(NCc1ccccc1Cl)C1=Cc2cc(Br)ccc2OC1,inactive
7,CC(=O)c1ccc(NC(=O)N[C@@H](Cc2ccccc2)C(=O)O)cc1,inactive
8,Cc1ccc(C(=O)N/C(=C/C=C/c2ccccc2)C(=O)NCc2ccco2)cc1,inactive
9,CCOC(=O)C(NS(=O)(=O)c1ccc(C)cc1)(C(F)(F)F)P(=O)(OCC(C)C)OCC(C)C (stereo unspecified),22.4 µM (active)
10,O=C(C1CCCO1)N1CCC(c2nc3ccccc3[nH]2)CC1 (stereo unspecified),inactive
11,CCCCn1c(N)c(N(CC)C(=O)c2ccc(N(C)S(=O)(=O)c3ccc(C)cc3)cc2)c(=O)[nH]c1=O,inactive
12,O=C(CSc1oc(-c2ccccc2)nc1S(=O)(=O)c1ccc(Br)cc1)NC1CCCCC1,inactive
13,O=C(O)c1ccc(CSc2nc3cccnc3n2Cc2cccc(F)c2)cc1,inactive
14,Cc1cc(C)cc(OCC(=O)Nc2c(C(=O)c3ccccc3)oc3ccccc23)c1,inactive
15,Cc1ccc(-c2noc(-c3nnn(-c4cccc(C(F)(F)F)c4)c3N)n2)cc1,inactive
16,COc1ccc(/C=C(/NC(=O)c2ccco2)C(=O)Nc2ccc(C(C)=O)cc2)cc1,inactive
17,CC(=O)N1CCN(CC(C)(C)NS(=O)(=O)c2ccc(C)cc2)CC1,inactive
18,COc1cc(-n2c(C)nc3cc(C(=O)NCc4ccco4)ccc32)cc(OC)c1OC,inactive
19,CCNC(=S)Nc1cccc(Cl)c1C,inactive
20,Cc1ccc(N2C(=O)C3C(c4ccccc4)(C2=O)C3(c2ccccc2)c2ccccc2)cc1 (stereo unspecified),inactive
21,COc1ccc(C(=O)c2c3ccc([N+](=O)[O-])cc3[n+]([O-])n2CCCN)cc1,25.1 µM (active)
22,Cc1ccc(C(=O)Cc2nnc(C)s2)cc1,10 µM (active)
23,Cc1cccc(N2CCN(C(=O)CCSCc3ccccc3F)CC2)c1C,inactive
24,COc1ccc2c(c1)Cc1sc(NC(=O)c3ccccc3Br)nc1-2,inactive
25,Cc1ccc(CNC(=O)CCC(=O)N2Cc3ccccc3Oc3ncccc32)cc1,inactive
26,Cc1cc(C)n2nc(C(=O)NC(C)(C)C)nc2n1,inactive

row,SMILES,Potency
1,CCOc1ccc(S(=O)(=O)c2cn(Cc3ccc(OC)cc3)c3ccc(F)cc3c2=O)cc1,inactive
2,C#CCOCCOCCOCCNc1nc(N2CCN(C(=O)C(Cc3ccc(O)cc3)n3cc(C(N)CC(C)C)nn3)CC2)nc(N2CCN(C(=O)C(Cc3ccc(O)cc3)n3cc(C(N)C(C)CC)nn3)CC2)n1 (stereo unspecified),inactive
3,O=C(CSc1nnc(-c2cccnc2)n1CCc1ccccc1)NCc1ccccc1,inactive
4,COc1ccccc1C(=O)N/C(=C/c1ccco1)C(=O)Nc1ccc(C(=O)O)cc1,50.1 µM (active)
5,CCOC(=O)c1cccc(NC(=O)C(Cc2ccccc2)NS(=O)(=O)c2cccc3nsnc23)c1 (stereo unspecified),inactive
6,CCOC(=O)c1ccc(NC(=O)c2ncn(-c3ccccc3)n2)cc1,inactive
7,COc1ccc(-c2cn3c(n2)sc2cc(C(=O)Nc4ccccc4F)ccc23)cc1,inactive
8,CCn1c(SCC(=O)Nc2cc(C)ccc2C)nnc1-c1cnccn1,inactive
9,Cc1ccc(C2=C/C(=C\c3cccnc3)C(=O)O2)cc1,inactive
10,CCc1ccc(NC(=O)N2CCN(C(=O)c3nsc4ccccc34)CC2)cc1,inactive
11,CCCCN(C(=O)c1ccc(C)o1)c1c(N)n(CCCC)c(=O)[nH]c1=O,inactive
12,Cc1ccc(NC(=O)c2cn3c4c(ccc(Cl)c4c2=O)OC(C)C3)cc1C (stereo unspecified),inactive
13,Cc1ccc(CN2CCN(Cc3ccc4ncccc4c3)CC2CCO)cc1 (stereo unspecified),inactive
14,c1ccc(-n2nnnc2N2CCOCC2)cc1,inactive
15,COc1ccc(/C=C(/NC(=O)c2ccccc2)C(=O)Nc2cccc(C(=O)O)c2)cc1,inactive
16,CCOC(=O)c1c(N)n(-c2cccc(C)c2C)c2nc3ccccc3nc12,inactive
17,Cc1csc2nc(COC(=O)c3ccccc3NC(=O)c3ccccc3Cl)cc(=O)n12,inactive
18,O=C(C1CC1)N1CCc2cc(Br)cc(S(=O)(=O)N3CCN(c4ccccc4F)CC3)c21,inactive
19,CCc1cccc(C)c1NC(=O)COC(=O)CNC(=O)c1cccs1,inactive
20,CN(C(=O)c1ccc2c(c1)N(Cc1cccc(Cl)c1)C(=O)c1ccccc1S2=O)C1CCCCC1 (stereo unspecified),inactive
21,Cc1ccc(S(=O)(=O)NCCC(=O)Nc2ccc(C)c(Cl)c2)cc1C,inactive
22,Cc1ccc(-n2c(SCC(=O)c3ccccc3)nc3c([nH]c4ccccc43)c2=O)cc1,inactive
23,Cc1ccc(NC(=O)/C(=C\c2ccccc2)NC(=O)c2ccco2)cc1,inactive
